Screening data as filed in PubChem BioAssay.
Rows were chosen to be rich in hits. Some 3% of all compounds tested hit in one or more screens of this group.
DAGLB inh – blocks human DAGLB lipase activity; Q8NCG7; HEK293T DAGLB membrane lysate, EnzChek fluorogenic substrate; inhibition, % at 5.17 µM; actives 0.059% (n = 340,000); AID 504411; in the data active = inhibition above about 34%;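 also: 0% = enzyme with vehicle and 100% = wells lacking enzyme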
PAFAH1B3 inh – PAFAH1B3 (human) inhibition | Q15102 | recombinant PAFAH1B3, FP-rhodamine probe, fluorescence polarization | inhibition, % at 3.39 µM | actives 0.28% (n = 340,000);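 active = inhibition above the screen-wide average of all tested compounds plus 3 SD, cut at about 25% in these data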;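 also: 0% = enzyme with DMSO only and 100% = wells lacking PAFAH1B3 protein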
PAFAH2 FP inh – PAFAH2 (human) inhibition. Q99487. recombinant PAFAH2, FP-rhodamine activity probe, fluorescence polarization. inhibition, % at 3.39 µM. actives 0.99% (n = 340,000). AID 492956;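 active = inhibition above the mean over all tested compounds plus 3 SD, cut at about 30% in these data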;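 also: inhibitors block probe labeling of enzyme so polarization drops; 0% = enzyme with DMSO and 100% = wells lacking PAFAH2 protein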
ATG4B inh – inhibitors of human ATG4B cysteine protease. Q9Y4P1. ATG4B cleavage of LC3-PLA2, NBD-HPC fluorescence, 1 h. inhibition, % at 8.33 µM. actives 0.51% (n = 340,000). AID 504462; in the data active = inhibition above about 40%
pPAFAH inh – pPAFAH (human) enzyme inhibition. recombinant pPAFAH, FP-rhodamine probe fluorescence polarization. inhibition, % at 3.39 µM. actives 1.5% (n = 330,000). AID 463082;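 active = inhibition above the mean inhibition across the screen plus 3 SD, cut at about 25% in these data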;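 also: inhibitors block binding of the rhodamine activity-based probe so polarization drops; 0% = enzyme with DMSO and 100% = wells lacking pPAFAH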
Target sequence (Q13093 whole entry, looked up): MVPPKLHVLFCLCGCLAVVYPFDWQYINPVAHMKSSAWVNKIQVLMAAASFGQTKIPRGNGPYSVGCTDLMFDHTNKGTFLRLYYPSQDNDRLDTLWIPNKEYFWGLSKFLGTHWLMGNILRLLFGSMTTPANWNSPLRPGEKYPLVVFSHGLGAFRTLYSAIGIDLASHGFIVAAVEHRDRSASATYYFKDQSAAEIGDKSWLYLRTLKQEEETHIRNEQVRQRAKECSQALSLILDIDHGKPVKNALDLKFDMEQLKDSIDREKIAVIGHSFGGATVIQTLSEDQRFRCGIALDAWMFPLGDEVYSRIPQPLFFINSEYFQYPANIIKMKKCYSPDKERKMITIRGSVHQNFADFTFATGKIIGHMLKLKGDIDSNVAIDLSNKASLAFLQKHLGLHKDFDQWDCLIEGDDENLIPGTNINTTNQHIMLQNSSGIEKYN
PAFAH1B2 inh – PAFAH1B2 (human) inhibition. P68402. recombinant PAFAH1B2, FP-rhodamine activity probe, fluorescence polarization. inhibition, % at 3.39 µM. actives 1.2% (n = 340,000);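 active = inhibition above the mean of all tested compounds plus 3 SD, cut at about 24% in these data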;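 also: 0% = enzyme with DMSO and 100% = wells lacking PAFAH1B2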
An asterisk follows results filed as active; / = no result shown.

SMILES	DAGLB inh	PAFAH1B3 inh	PAFAH2 FP inh	ATG4B inh	pPAFAH inh	PAFAH1B2 inh
CCOC(=O)C1C(=O)C=C(/C=C/c2ccc(N(C)C)cc2)CC1c1ccccc1 (stereo not drawn)	-32	-3	-27	-8	-4	-3
Cc1cc(=O)n2[nH]c(-c3ccc(F)cc3)cc2n1	1	4	11	-4	9	2
CN1C(=O)CSc2ccc(NC(=O)NCc3cccnc3)cc21	-1	-11	2	0	3	-4
CNC(=S)N(Cc1ccc(OC)cc1)C1CC(=O)N(c2ccc(Cl)cc2)C1=O (stereo not drawn)	-2	-3	1	28	3	33*
CNCC(O)c1ccc(OC(=O)C(C)(C)C)c(OC(=O)C(C)(C)C)c1 (stereo not drawn)	2	1	0	6	3	27*
CCCOCCc1nnc(N)s1	0	11	2	-9	6	6
CC(C)c1ccc(C(C)NC(=O)C2CCCC2)cc1 (stereo not drawn)	2	12	4	1	3	4
O=C(NCCN1CCOCC1)c1cccc(S(=O)(=O)Nc2cc(Cl)ccc2Cl)c1	2	9	7	-2	/	4
CCOc1ccc(C(=O)OCC(=O)N2CCOCC2)cc1OCC	-2	4	7	-11	9	2
CCN(CC(=O)NCc1cccs1)C(=O)c1cccc(S(=O)(=O)Nc2cccc(C)c2)c1	1	9	7	-1	31*	3
CC1CCCCC1NC(=O)COC(=O)c1ccc([N+](=O)[O-])o1 (stereo not drawn)	0	4	17	7	/	-1
COc1ccc(/C=N/NC2=NS(=O)(=O)c3ccccc32)cc1	0	12	-8	-7	6	3
CC(=O)OC[C@]12CC[C@H]3[C@@](C)(CC[C@H]4C(C)(C)CCC[C@]34C)[C@@H]1C[C@H](C1=CC(=O)O[C@H]1OC(C)=O)O2	/	/	/	/	50*	/
O=C(Cc1ccccn1)c1ccc(F)cc1	-1	-7	-5	0	-4	3
O=C1c2cccc(O)c2C(=O)c2c(O)cccc21	/	/	/	/	14	/
CC(=O)Oc1cc(C(=O)OCC(=O)N2CCc3ccccc3C2)cc(OC(C)=O)c1OC(C)=O	5	7	36*	0	33*	12
COc1ccc(Nc2nc(-c3ccc4c(c3)NC(=O)CO4)cs2)cc1	8	6	3	-18	30*	-2
CCS(=O)(=O)c1ccc(O)c(NC(=O)c2ccc(S(=O)(=O)N3CCCCCC3)cc2)c1	5	11	13	-5	28*	10
CCc1ccccc1NC(=O)CSc1ccsc1[N+](=O)[O-]	-4	2	7	15	25*	1
CC1CCCC(NC(=O)COC(=O)C2=COCCO2)C1C (stereo not drawn)	-2	/	/	/	/	/
CCN1C(=O)c2cccc3c(S(=O)(=O)Nc4ccccc4)ccc1c23	-3	-2	11	-7	25*	2
COc1ccc(N2Cc3ccc(C(=O)N/N=C\c4ccc(O)cc4O)cc3C2)cc1	/	/	/	/	39*	/
CC1(C)CC(Cc2ccc(C(=O)c3ccccc3)cc2)N(C(=O)OC(C)(C)C)N1 (stereo not drawn)	-3	/	/	/	/	/
O=C(c1cccc(S(=O)(=O)Nc2ccc(F)cc2)c1)N1CCOCC1	-1	-3	9	4	29*	-2
CN(C)/C=C(\C=O)c1onc(-c2ccccc2Cl)c1C#N	6	3	33*	-3	4	-2
SMILES	DAGLB inh	PAFAH1B3 inh	PAFAH2 FP inh	ATG4B inh	pPAFAH inh	PAFAH1B2 inh
Cc1nnc(SCC(=O)c2c[nH]c3ccccc23)n1C1CC1	-4	10	-6	2	-2	3
Oc1ccc(-c2nc3ccccc3s2)c(O)c1	-8	9	-3	15	6	4
O=C(CN1CCN(S(=O)(=O)c2ccc(Br)cc2)CC1)N/N=C/c1ccncc1	-2	8	-6	2	-7	29*
O=C(NCCCN1CCOCC1)c1cccc(S(=O)(=O)Nc2ccc(F)cc2)c1	0	-3	3	-2	27*	3
Cc1ccc(-n2c(C)cc(-c3csc(N)n3)c2C)cc1	12	1	3	27	25*	-2
CNS(=O)(=O)c1cccc(C(=O)NCC2(N3CCCCC3)CCCCC2)c1	0	6	6	-3	5	10
